# Source: PMC11006913
# Numbering of substitutions follows the chain as printed.
# Experiments:
# Test in all cases: PBM; 200 nM protein, PBS
# Details in all cases: dsDNA, one strand shown
# HOXC9 [1] = target: HOXC9 (Homo sapiens, UniProt P31274 178-260)
# HOXC9 [2] = target: HOXC9 (Homo sapiens, UniProt P31274 178-260, R222W)
# HOXC9 [3] = target: HOXC9 (Homo sapiens, UniProt P31274 178-260, R193K)
# NKX2-6 [4] = target: T1, NKX2-6 (Homo sapiens, UniProt A6NCS4 118-204, R150C)
# T1 sequence: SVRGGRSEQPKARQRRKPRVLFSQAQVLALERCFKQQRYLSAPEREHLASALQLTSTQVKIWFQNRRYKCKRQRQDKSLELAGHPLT
# NKX2-6 [5] = target: T2, NKX2-6 (Homo sapiens, UniProt A6NCS4 118-204, F151L)
# T2 sequence: T1 sequence with C33R, F34L
# NKX3-2 [6] = target: NKX3-2 (Homo sapiens, UniProt P78367 192-278, P234S)
# NKX3-2 (Homo sapiens, UniProt P78367 192-278, P234S), sequence (P78367 192-278 P234S): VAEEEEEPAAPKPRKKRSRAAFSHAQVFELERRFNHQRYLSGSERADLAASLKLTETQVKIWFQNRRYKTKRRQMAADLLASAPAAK
# NKX3-2 [7] = target: NKX3-2 (Homo sapiens, UniProt P78367 192-278)
# NKX3-2 (Homo sapiens, UniProt P78367 192-278), sequence (P78367 192-278): as the sequence (P78367 192-278 P234S) above, with S43P counted along it
# PITX2 = PITX2 (Homo sapiens, UniProt Q99697 72-157)
# CRX = CRX (Homo sapiens, UniProt O43186 26-111, E42D)
# CRX, sequence (O43186 26-111 E42D): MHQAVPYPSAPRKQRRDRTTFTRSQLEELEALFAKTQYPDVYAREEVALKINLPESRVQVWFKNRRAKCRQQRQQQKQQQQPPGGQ
# HOXD13 [8] = target: HOXD13 (Homo sapiens, UniProt P35453 263-343, T313R)
# HOXD13 (Homo sapiens, UniProt P35453 263-343, T313R), sequence (P35453 263-343 T313R): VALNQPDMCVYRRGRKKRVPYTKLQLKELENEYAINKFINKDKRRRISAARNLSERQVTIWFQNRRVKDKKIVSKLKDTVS
# HOXD13 [9] = target: HOXD13 (Homo sapiens, UniProt P35453 263-343)
# HOXD13 (Homo sapiens, UniProt P35453 263-343), sequence (P35453 263-343): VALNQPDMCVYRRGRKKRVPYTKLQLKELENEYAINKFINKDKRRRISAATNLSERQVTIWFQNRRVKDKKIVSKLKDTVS
# HOXD13 [10] = target: HOXD13 (Homo sapiens, UniProt P35453 263-343, T313A)
# HOXD13 (Homo sapiens, UniProt P35453 263-343, T313A), sequence (P35453 263-343 T313A): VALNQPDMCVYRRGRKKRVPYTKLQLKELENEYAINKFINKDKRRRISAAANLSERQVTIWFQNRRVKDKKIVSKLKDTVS
# ALX3 [11] = target: ALX3 (Homo sapiens, UniProt O95076 139-225, N203Q)
# ALX3 (Homo sapiens, UniProt O95076 139-225, N203Q), sequence (O95076 139-225 N203Q): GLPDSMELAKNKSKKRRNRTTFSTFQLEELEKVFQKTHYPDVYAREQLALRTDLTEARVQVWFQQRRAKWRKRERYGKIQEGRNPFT
# ALX3 [12] = target: ALX3 (Homo sapiens, UniProt O95076 139-225)
# ALX3 (Homo sapiens, UniProt O95076 139-225), sequence (O95076 139-225): as the sequence (O95076 139-225 N203Q) above, with Q65N counted along it
# ALX3 [13] = target: ALX3 (Homo sapiens, UniProt O95076 139-225, L168Q)
# ALX3 (Homo sapiens, UniProt O95076 139-225, L168Q), sequence (O95076 139-225 L168Q): as the sequence (O95076 139-225 N203Q) above, with L30Q, Q65N counted along it
# ALX3 [14] = target: ALX3 (Homo sapiens, UniProt O95076 139-225, L168V)
# ALX3 (Homo sapiens, UniProt O95076 139-225, L168V), sequence (O95076 139-225 L168V): as the sequence (O95076 139-225 N203Q) above, with L30V, Q65N counted along it
# ALX3 [15] = target: ALX3 (Homo sapiens, UniProt O95076 139-225, N203S)
# ALX3 (Homo sapiens, UniProt O95076 139-225, N203S), sequence (O95076 139-225 N203S): as the sequence (O95076 139-225 N203Q) above, with Q65S counted along it
# NKX2-6 [16] = target: T3, NKX2-6 (Homo sapiens, UniProt A6NCS4 118-204)
# T3 sequence: T1 sequence with C33R
# ALX1 [17] = target: ALX1 (Homo sapiens, UniProt Q15699 118-204, L144V)
# ALX1 (Homo sapiens, UniProt Q15699 118-204, L144V), sequence (Q15699 118-204 L144V): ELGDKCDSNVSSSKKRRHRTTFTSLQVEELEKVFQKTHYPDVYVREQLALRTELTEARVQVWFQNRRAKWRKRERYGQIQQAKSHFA
# ALX1 [18] = target: ALX1 (Homo sapiens, UniProt Q15699 118-204, L144R)
# ALX1 (Homo sapiens, UniProt Q15699 118-204, L144R), sequence (Q15699 118-204 L144R): as the sequence (Q15699 118-204 L144V) above, with V27R counted along it
# ALX1 [19] = target: ALX1 (Homo sapiens, UniProt Q15699 118-204)
# ALX1 (Homo sapiens, UniProt Q15699 118-204), sequence (Q15699 118-204): as the sequence (Q15699 118-204 L144V) above, with V27L counted along it
# HOXC9 (Homo sapiens, UniProt P31274 178-260), sequence (P31274 178-260): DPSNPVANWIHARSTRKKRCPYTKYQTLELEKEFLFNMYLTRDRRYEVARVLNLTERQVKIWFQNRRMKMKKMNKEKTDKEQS
# HOXC9 (Homo sapiens, UniProt P31274 178-260, R222W), sequence (P31274 178-260 R222W): as the sequence (P31274 178-260) above, with R45W counted along it
# HOXC9 (Homo sapiens, UniProt P31274 178-260, R193K), sequence (P31274 178-260 R193K): as the sequence (P31274 178-260) above, with R16K counted along it
sequence,measurement,setting,value
GCTCTTAA,binding signal,HOXC9 [1],"11 upbm affinity estimate (log intensity, higher = more binding, comparable within an allelic series)"
same,binding signal,HOXC9 [2],"10.2 upbm affinity estimate (log intensity, higher = more binding, comparable within an allelic series)"
CATGGTAA,binding signal,HOXC9 [1],"10.9 upbm affinity estimate (log intensity, higher = more binding, comparable within an allelic series)"
same,binding signal,HOXC9 [3],"11 upbm affinity estimate (log intensity, higher = more binding, comparable within an allelic series)"
ACAAGTGC,binding signal,NKX2-6 [4],"11.5 upbm affinity estimate (log intensity, higher = more binding, comparable within an allelic series)"
same,binding signal,NKX2-6 [5],"10.6 upbm affinity estimate (log intensity, higher = more binding, comparable within an allelic series)"
ATTGCGCA,binding signal,HOXC9 [1],"10.8 upbm affinity estimate (log intensity, higher = more binding, comparable within an allelic series)"
same,binding signal,HOXC9 [2],"10.1 upbm affinity estimate (log intensity, higher = more binding, comparable within an allelic series)"
ATTAGAGG,binding signal,HOXC9 [1],"10.9 upbm affinity estimate (log intensity, higher = more binding, comparable within an allelic series)"
same,binding signal,HOXC9 [2],"10.2 upbm affinity estimate (log intensity, higher = more binding, comparable within an allelic series)"
AAGTACAT,binding signal,NKX2-6 [4],"11.6 upbm affinity estimate (log intensity, higher = more binding, comparable within an allelic series)"
same,binding signal,NKX3-2 [6],"12.4 upbm affinity estimate (log intensity, higher = more binding, comparable within an allelic series)"
same,binding signal,NKX3-2 [7],"12.6 upbm affinity estimate (log intensity, higher = more binding, comparable within an allelic series)"
TATCTCAA,binding signal,HOXC9 [1],"11 upbm affinity estimate (log intensity, higher = more binding, comparable within an allelic series)"
CACTTACA,binding signal,NKX2-6 [4],"11.6 upbm affinity estimate (log intensity, higher = more binding, comparable within an allelic series)"
same,binding signal,NKX2-6 [5],"10.6 upbm affinity estimate (log intensity, higher = more binding, comparable within an allelic series)"
same,binding signal,NKX3-2 [6],"12.6 upbm affinity estimate (log intensity, higher = more binding, comparable within an allelic series)"
same,binding signal,NKX3-2 [7],"12.6 upbm affinity estimate (log intensity, higher = more binding, comparable within an allelic series)"
ATTGCACA,binding signal,HOXC9 [1],"10.8 upbm affinity estimate (log intensity, higher = more binding, comparable within an allelic series)"
AAGTGGCA,binding signal,NKX2-6 [4],"11.6 upbm affinity estimate (log intensity, higher = more binding, comparable within an allelic series)"
same,binding signal,NKX3-2 [6],"12.6 upbm affinity estimate (log intensity, higher = more binding, comparable within an allelic series)"
same,binding signal,NKX3-2 [7],"12.7 upbm affinity estimate (log intensity, higher = more binding, comparable within an allelic series)"
GAACATTC,binding signal,HOXC9 [1],"10.5 upbm affinity estimate (log intensity, higher = more binding, comparable within an allelic series)"
GCCGACCA,binding signal,NKX2-6 [4],"9.61 upbm affinity estimate (log intensity, higher = more binding, comparable within an allelic series)"
same,binding signal,PITX2,"7.83 upbm affinity estimate (log intensity, higher = more binding, comparable within an allelic series)"
GATTAAGA,binding signal,CRX,"12.7 upbm affinity estimate (log intensity, higher = more binding, comparable within an allelic series)"
TACACTCA,binding signal,NKX2-6 [4],"11.1 upbm affinity estimate (log intensity, higher = more binding, comparable within an allelic series)"
same,binding signal,NKX3-2 [6],"11.9 upbm affinity estimate (log intensity, higher = more binding, comparable within an allelic series)"
same,binding signal,NKX3-2 [7],"12 upbm affinity estimate (log intensity, higher = more binding, comparable within an allelic series)"
ACCCTGCC,binding signal,NKX2-6 [4],"9.52 upbm affinity estimate (log intensity, higher = more binding, comparable within an allelic series)"
same,binding signal,HOXD13 [8],"9.6 upbm affinity estimate (log intensity, higher = more binding, comparable within an allelic series)"
same,binding signal,HOXD13 [9],"9.65 upbm affinity estimate (log intensity, higher = more binding, comparable within an allelic series)"
same,binding signal,HOXD13 [10],"9.68 upbm affinity estimate (log intensity, higher = more binding, comparable within an allelic series)"
CCGTGCCG,binding signal,NKX2-6 [4],"9.27 upbm affinity estimate (log intensity, higher = more binding, comparable within an allelic series)"
same,binding signal,ALX3 [11],"7.7 upbm affinity estimate (log intensity, higher = more binding, comparable within an allelic series)"
same,binding signal,HOXD13 [8],"9.53 upbm affinity estimate (log intensity, higher = more binding, comparable within an allelic series)"
same,binding signal,HOXD13 [9],"9.45 upbm affinity estimate (log intensity, higher = more binding, comparable within an allelic series)"
same,binding signal,ALX3 [12],"7.7 upbm affinity estimate (log intensity, higher = more binding, comparable within an allelic series)"
same,binding signal,ALX3 [13],"7.76 upbm affinity estimate (log intensity, higher = more binding, comparable within an allelic series)"
same,binding signal,HOXD13 [10],"9.84 upbm affinity estimate (log intensity, higher = more binding, comparable within an allelic series)"
same,binding signal,ALX3 [14],"7.72 upbm affinity estimate (log intensity, higher = more binding, comparable within an allelic series)"
same,binding signal,ALX3 [15],"7.71 upbm affinity estimate (log intensity, higher = more binding, comparable within an allelic series)"
GATAAGTA,binding signal,NKX2-6 [4],"11.6 upbm affinity estimate (log intensity, higher = more binding, comparable within an allelic series)"
same,binding signal,NKX2-6 [16],"13.3 upbm affinity estimate (log intensity, higher = more binding, comparable within an allelic series)"
same,binding signal,NKX2-6 [5],"10.6 upbm affinity estimate (log intensity, higher = more binding, comparable within an allelic series)"
GCCCACGA,binding signal,NKX2-6 [4],"9.49 upbm affinity estimate (log intensity, higher = more binding, comparable within an allelic series)"
same,binding signal,ALX1 [17],"6.38 upbm affinity estimate (log intensity, higher = more binding, comparable within an allelic series)"
same,binding signal,ALX1 [18],"6.28 upbm affinity estimate (log intensity, higher = more binding, comparable within an allelic series)"
same,binding signal,ALX1 [19],"6.37 upbm affinity estimate (log intensity, higher = more binding, comparable within an allelic series)"
CGTAACGC,binding signal,HOXC9 [1],"10.6 upbm affinity estimate (log intensity, higher = more binding, comparable within an allelic series)"
AAGTGGTG,binding signal,NKX2-6 [4],"11.6 upbm affinity estimate (log intensity, higher = more binding, comparable within an allelic series)"
same,binding signal,NKX3-2 [6],"12.7 upbm affinity estimate (log intensity, higher = more binding, comparable within an allelic series)"
same,binding signal,NKX3-2 [7],"12.8 upbm affinity estimate (log intensity, higher = more binding, comparable within an allelic series)"
